Laboratory results: PubChem BioAssay AID1159580 (chemical genetic matrix, 2015)
The whole screen tested about 5,500 compounds, of which about 2,000 (36%) were called active. Roughly 18% stayed inconclusive and do not appear here. Rule as the data show it: active = normalized growth mostly below about 0.91 (no sharp cut-off); inconclusive = no clear call, values can overlap the other calls; inactive = mostly above about 0.92. The list shows a part of the results.

Experiment: chemical genetic growth profiling, strain panel (AID 1159580);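 also: tested at 20 µM; growth read once vehicle control cultures reached saturation at 30 °C; 1 = growth at the plate median or of vehicle wells; lower values mean less growth of the strain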
Settings: growth OD

Measured: normalized growth

CCOC(=O)C1(O)Oc2cc(OC)cc(OC)c2C(=O)C1c1ccccc1 (centres undefined)
active: S. cerevisiae deletion strains, locus YBR021W, strain FUR4, active compounds read low 0.837
inactive: S. cerevisiae deletion strains, locus YAL013W, strain DEP1, active compounds read low 0.969 | S. cerevisiae deletion strains, locus YBR229C, strain ROT2, active compounds read low 1.01 | S. cerevisiae deletion strains, locus YCL029C, strain bik1, active compounds read low 0.996 | S. cerevisiae deletion strains, locus YDL035C, strain GPR1, active compounds read low 0.984 | S. cerevisiae deletion strains, locus YDL074C, strain BRE1, active compounds read low 0.947 | S. cerevisiae deletion strains, locus YDL101C, strain DUN1, active compounds read low 1 | S. cerevisiae deletion strains, locus YDL134C, strain PPH21, active compounds read low 0.986 | S. cerevisiae deletion strains, locus YDL185W, strain tfp1, active compounds read low 1 | S. cerevisiae deletion strains, locus YDL192W, strain arf1, active compounds read low 0.982 | S. cerevisiae deletion strains, locus YDR101C, strain arx1, active compounds read low 0.984 | S. cerevisiae deletion strains, locus YDR162C, strain NBP2, active compounds read low 1 | S. cerevisiae deletion strains, locus YDR318W, strain mcm21, active compounds read low 0.979 | S. cerevisiae deletion strains, locus YDR388W, active compounds read low 0.976 | S. cerevisiae deletion strains, locus YDR502C, strain sam2, active compounds read low 0.932 | S. cerevisiae deletion strains, locus YEL061C, strain CIN8, active compounds read low 0.996 | S. cerevisiae deletion strains, locus YER110C, active compounds read low 0.977 | S. cerevisiae deletion strains, locus YER155C, strain BEM2, active compounds read low 0.978 | S. cerevisiae deletion strains, locus YER167W, strain BCK2, active compounds read low 1 | S. cerevisiae deletion strains, locus YGL078C, strain dbp3, active compounds read low 0.993 | S. cerevisiae deletion strains, locus YGL086W, strain mad1, active compounds read low 0.97 | S. cerevisiae deletion strains, locus YGL248W, strain PDE1, active compounds read low 0.99 | S. cerevisiae deletion strains, locus YGR135W, strain pre9, active compounds read low 0.925 | S. cerevisiae deletion strains, locus YGR252W, strain gcn5, active compounds read low 0.815 | S. cerevisiae deletion strains, locus YHR079C, strain IRE1 (second series), active compounds read low 0.974 | S. cerevisiae deletion strains, locus YHR094C, strain hxt1, active compounds read low 0.981 | S. cerevisiae deletion strains, locus YHR129C, strain ARP1, active compounds read low 0.993 | S. cerevisiae deletion strains, locus YHR200W, strain rpn10, active compounds read low 0.959 | S. cerevisiae deletion strains, locus YIL066C, strain RNR3, active compounds read low 1 | S. cerevisiae deletion strains, locus YIL073C, strain SPO22, active compounds read low 0.968 | S. cerevisiae deletion strains, locus YIL125W, strain kgd1, active compounds read low 0.989 | S. cerevisiae deletion strains, locus YIR030C, strain dcg1, active compounds read low 0.983 | S. cerevisiae deletion strains, locus YJL095W, strain BCK1, active compounds read low 0.97 | S. cerevisiae deletion strains, locus YJL134W, strain LCB3, active compounds read low 1 | S. cerevisiae deletion strains, locus YJL168C, strain set2, active compounds read low 0.977 | S. cerevisiae deletion strains, locus YJL187C, strain SWE1 (second series), active compounds read low 0.971 | S. cerevisiae deletion strains, locus YJR043C, strain POL32, active compounds read low 0.967 | S. cerevisiae deletion strains, locus YKL009W, strain mrt4, active compounds read low 0.985 | S. cerevisiae deletion strains, locus YKL068W, active compounds read low 1 | S. cerevisiae deletion strains, locus YKL085W, strain MDH1 (second series), active compounds read low 1.01 | S. cerevisiae deletion strains, locus YKL085W, strain MDH1, active compounds read low 1.01 | S. cerevisiae deletion strains, locus YKR001C, strain vps1, active compounds read low 0.97 | S. cerevisiae deletion strains, locus YLR039C, strain RIC1, active compounds read low 1.03 | S. cerevisiae deletion strains, locus YLR058C, strain SHM2, active compounds read low 1 | S. cerevisiae deletion strains, locus YLR102C, strain apc9, active compounds read low 0.976 | S. cerevisiae deletion strains, locus YLR262C, strain YPT6, active compounds read low 1.03 | S. cerevisiae deletion strains, locus YLR268W, strain sec22, active compounds read low 0.973 | S. cerevisiae deletion strains, locus YLR371W, strain rom2, active compounds read low 0.997 | S. cerevisiae deletion strains, locus YLR418C, strain cdc73, active compounds read low 0.906 | S. cerevisiae deletion strains, locus YML016C, strain PPZ1, active compounds read low 0.998 | S. cerevisiae deletion strains, locus YML032C, strain rad52, active compounds read low 0.97 | S. cerevisiae deletion strains, locus YML124C, strain tub3, active compounds read low 0.977 | S. cerevisiae deletion strains, locus YMR078C, strain ctf18, active compounds read low 0.979 | S. cerevisiae deletion strains, locus YMR223W, strain ubp8, active compounds read low 0.951 | S. cerevisiae deletion strains, locus YMR263W, strain SAP30, active compounds read low 0.987 | S. cerevisiae deletion strains, locus YMR307W, strain GAS1, active compounds read low 0.979 | S. cerevisiae deletion strains, locus YNL067W, strain RPL9B, active compounds read low 0.983 | S. cerevisiae deletion strains, locus YNL233W, strain BNI4, active compounds read low 0.955 | S. cerevisiae deletion strains, locus YNL250W, strain rad50, active compounds read low 0.979 | S. cerevisiae deletion strains, locus YNL271C, strain bni1, active compounds read low 0.999 | S. cerevisiae deletion strains, locus YNL298W, strain CLA4, active compounds read low 1.02 | S. cerevisiae deletion strains, locus YNL307C, strain MCK1, active compounds read low 0.961 | S. cerevisiae deletion strains, locus YNL322C, strain KRE1, active compounds read low 0.991 | S. cerevisiae deletion strains, locus YNR052C, strain pop2, active compounds read low 0.989 | S. cerevisiae deletion strains, locus YOL006C, strain TOP1, active compounds read low 0.893 | S. cerevisiae deletion strains, locus YOL012C, strain htz1 1.08 | S. cerevisiae deletion strains, locus YOL147C, strain pex11, active compounds read low 0.973 | S. cerevisiae deletion strains, locus YOR061W, strain CKA2, active compounds read low 1.01 | S. cerevisiae deletion strains, locus YOR069W, strain VPS5, active compounds read low 0.999 | S. cerevisiae deletion strains, locus YOR136W, strain idh2, active compounds read low 0.981 | S. cerevisiae deletion strains, locus YOR144C, strain elg1, active compounds read low 0.988 | S. cerevisiae deletion strains, locus YOR184W, strain ser1, active compounds read low 0.978 | S. cerevisiae deletion strains, locus YOR316C, strain cot1, active compounds read low 0.98 | S. cerevisiae deletion strains, locus YPR119W, strain clb2, active compounds read low 0.96 | S. cerevisiae deletion strains, locus YPR141C, strain kar3, active compounds read low 0.99 | S. cerevisiae deletion strains, locus YPR163C, strain tif3, active compounds read low 0.984 | S. cerevisiae deletion strains, locus YPR167C, strain met16, active compounds read low 0.961 | S. cerevisiae deletion strains, strain wtn01, active compounds read low 0.973 | S. cerevisiae strains, strain wild type, active compounds read low 0.99
